Measurements from PubChem BioAssay (NCATS).
Records with an inconclusive call do not appear. Where a call stands in place of a potency, no number is given. The source made the active and inactive calls. Unless noted, calls follow the shape of the dose curve; as a rule, active = well fitted curve in the direction sought with a large enough effect; inconclusive = small, poorly fitted or top-dose-only effect, or another doubt; inactive = no such curve, though single readings can be large; an effect the other way counts as inactive or inconclusive.

How the values were obtained:
[1] = AP1 Signaling Pathway (AID 357; active = well fitted curve in either direction with a large enough effect, not every such curve was filed as active;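 also: ME-180 reporter cells stimulated with EGF at its EC50 level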)
In short: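 Beta-lactamase reporter under AP-1 response element, ME-180 background. Stimulus: EC50 EGF. Compound exposure 5 h, 37 °C. Detection: CCF4, 2.5 h RT, 460/530 nm. Values: AC50 from titration.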

[2] = target: Cytochrome P450 1A2 (Homo sapiens) (UniProt P05177); experiment: p450-cyp1a2 (AID 410; calls by dose curve; also: potency is read from the fitted curve at half-maximal effect)
Sequence of Cytochrome P450 1A2 (Homo sapiens) (P05177 whole entry, looked up): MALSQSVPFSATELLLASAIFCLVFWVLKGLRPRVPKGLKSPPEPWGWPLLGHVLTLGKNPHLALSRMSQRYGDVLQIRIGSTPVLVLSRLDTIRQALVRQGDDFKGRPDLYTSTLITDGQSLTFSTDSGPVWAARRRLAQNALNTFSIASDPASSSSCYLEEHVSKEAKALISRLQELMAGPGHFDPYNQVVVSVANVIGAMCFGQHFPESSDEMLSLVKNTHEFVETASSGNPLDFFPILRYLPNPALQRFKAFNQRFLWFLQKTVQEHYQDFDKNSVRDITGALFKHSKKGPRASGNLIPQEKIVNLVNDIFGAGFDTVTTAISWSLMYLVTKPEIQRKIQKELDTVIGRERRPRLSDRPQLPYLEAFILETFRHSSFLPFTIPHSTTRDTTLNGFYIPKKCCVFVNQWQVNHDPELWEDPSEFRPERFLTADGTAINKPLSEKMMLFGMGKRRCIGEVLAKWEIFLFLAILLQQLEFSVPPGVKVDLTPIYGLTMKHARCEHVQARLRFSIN
In short: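 Human CYP1A2 (20nM) demethylated Luciferin-ME at its Km (100uM) in 100mM KPO4. After 10 min compound preincubation, NADPH regeneration ran the reaction 60 min at room temperature. Luciferin was read by luminescence, normalized to 57 uM furafylline.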

[3] = NFAT Signaling Pathway (AID 444; active = well fitted curve in either direction with a large enough effect, not every such curve was filed as active;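 also: carbachol stimulus at about its EC50 of 1 µM final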); details: Jurkat NFAT-bla M1, carbachol, beta-lactamase ratio, 5 h; at 17.2 µM (top of the series) unless noted
In short: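 Jurkat cells carrying an NFAT-driven β-lactamase reporter and co-transfected muscarinic M1 receptor were treated with compound plus carbachol (1 uM final, an EC50 level) for 5 h at 37 °C. CCF4 loading followed for 1 h at RT; 460/530 nm ratio gave %activity.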

[4] = Stat Signaling Pathway (AID 446; active = well fitted curve in either direction with a large enough effect, not every such curve was filed as active;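 also: ME-180 cervical cancer cells given 40 pM IL-6 alongside compound; SIE-controlled beta-lactamase reporter measured as 460/530 nm FRET emission ratio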)
In short: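 ME-180 cells carrying a SIE-driven beta-lactamase reporter are stimulated with 40 pM IL-6 for 5 h at 37C in the presence of compound. The 460/530 nm FRET substrate ratio is read after 2.5 h at RT. Data are normalised to 300 pM IL-6 and to 125 nM JAK inhibitor controls.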

[5] = target: Glucocorticoid receptor (Homo sapiens) (UniProt P04150); experiment: GR-GFP Redistribution (AID 450;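 active = compounds whose dose series gives a full or clear partial fitted curve of increased nuclear translocation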; also: potency is read from the fitted curve at half-maximal effect); details: U2OS GR-GFP nuclear translocation, laser cytometry, 2 h
Sequence of Glucocorticoid receptor (Homo sapiens) (P04150 whole entry, looked up, the tested form may be a part): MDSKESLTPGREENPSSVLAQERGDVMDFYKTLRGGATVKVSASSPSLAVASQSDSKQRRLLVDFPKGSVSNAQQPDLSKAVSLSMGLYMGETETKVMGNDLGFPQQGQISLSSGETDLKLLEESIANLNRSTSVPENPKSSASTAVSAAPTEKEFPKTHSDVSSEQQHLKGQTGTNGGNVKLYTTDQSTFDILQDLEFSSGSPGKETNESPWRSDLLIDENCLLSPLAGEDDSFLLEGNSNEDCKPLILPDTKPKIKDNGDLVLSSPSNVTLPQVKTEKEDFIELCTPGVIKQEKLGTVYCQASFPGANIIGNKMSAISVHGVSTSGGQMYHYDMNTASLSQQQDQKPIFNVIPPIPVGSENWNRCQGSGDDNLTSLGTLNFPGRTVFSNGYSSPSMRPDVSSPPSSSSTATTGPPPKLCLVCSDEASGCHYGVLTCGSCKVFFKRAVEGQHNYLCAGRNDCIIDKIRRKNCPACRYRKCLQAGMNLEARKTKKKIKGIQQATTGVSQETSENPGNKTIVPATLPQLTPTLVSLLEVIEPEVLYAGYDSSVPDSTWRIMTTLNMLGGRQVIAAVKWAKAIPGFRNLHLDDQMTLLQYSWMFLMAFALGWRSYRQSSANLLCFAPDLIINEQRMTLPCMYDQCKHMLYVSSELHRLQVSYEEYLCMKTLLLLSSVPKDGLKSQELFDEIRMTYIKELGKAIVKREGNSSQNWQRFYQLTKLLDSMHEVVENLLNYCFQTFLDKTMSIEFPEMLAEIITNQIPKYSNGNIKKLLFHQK

[6] = target: Glucocorticoid receptor (Homo sapiens) (UniProt P04150); experiment: GR-EFC Redistribution (AID 451; calls by dose curve; also: potency is read from the fitted curve at half-maximal effect); details: CHO-K1 GR-EFC translocation, beta-gal luminescence, 2 h
In short: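 CHO-K1 cells stably expressing nuclear-localized β-gal enzyme acceptor and GR fused C-terminally to the enzyme donor fragment; ligand-driven nuclear translocation restores β-gal by complementation. Compounds titrated up to 46 uM final, 2 h at 37 °C; luminescence read.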

[7] = target: Mitogen-activated protein kinase 10 (Mus musculus) (UniProt Q61831); experiment: JNK3 AlphaScreen Assay (AID 530; active = well fitted curve in either direction with a large enough effect, not every such curve was filed as active;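 also: kinase came from lysate of stimulated human HepG2 cells; signal reports phosphorylation of biotinylated GST-cJun 1-79 at Ser73 with 10 µM ATP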)
In short: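 JNK3 came from HepG2 lysates pre-activated with IL-1beta and TNF-alpha and phosphorylated biotinylated GST-cJun (1-79) at 10 uM ATP, pH 7.6, room temperature. Compounds were titrated. AlphaScreen signal used anti-phospho-cJun (Ser73) antibody.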

[8] = target: 3',5'-cyclic-AMP phosphodiesterase 4B (Homo sapiens) (UniProt Q07343); experiment: qHTS Assay for Inhibitors of PDE-IV (AID 607; active = well fitted activation curve with a large enough effect in the main read-out, with a control signal flat, not every such curve was filed as active)
Sequence of 3',5'-cyclic-AMP phosphodiesterase 4B (Homo sapiens) (Q07343 whole entry, looked up): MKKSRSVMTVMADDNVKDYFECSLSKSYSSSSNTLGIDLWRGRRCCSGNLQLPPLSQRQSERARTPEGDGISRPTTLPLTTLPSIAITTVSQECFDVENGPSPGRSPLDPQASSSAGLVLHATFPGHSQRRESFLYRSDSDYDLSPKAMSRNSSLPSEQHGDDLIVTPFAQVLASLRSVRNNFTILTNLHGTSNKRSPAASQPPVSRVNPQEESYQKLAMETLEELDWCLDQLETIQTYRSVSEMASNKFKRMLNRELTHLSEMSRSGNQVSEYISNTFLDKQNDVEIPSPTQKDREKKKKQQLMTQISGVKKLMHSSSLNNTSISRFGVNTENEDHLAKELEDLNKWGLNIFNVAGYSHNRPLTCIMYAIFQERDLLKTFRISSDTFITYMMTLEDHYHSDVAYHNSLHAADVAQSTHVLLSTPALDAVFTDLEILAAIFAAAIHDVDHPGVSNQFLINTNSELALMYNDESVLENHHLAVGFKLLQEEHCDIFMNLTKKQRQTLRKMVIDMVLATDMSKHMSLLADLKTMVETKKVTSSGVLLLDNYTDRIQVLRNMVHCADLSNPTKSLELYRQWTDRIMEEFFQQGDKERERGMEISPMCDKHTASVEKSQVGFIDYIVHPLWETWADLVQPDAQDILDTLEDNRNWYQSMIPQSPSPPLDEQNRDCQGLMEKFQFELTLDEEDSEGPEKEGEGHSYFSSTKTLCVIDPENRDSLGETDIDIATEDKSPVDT
In short: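 HEK293 ACTOne cells with CNG channel (1000/well), endogenous PDE4; membrane potential dye, compounds up to 22.9 uM final. Fluorescence Ex 535/Em 590; RO 20-1724 (100 uM final) as reference.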

[9] = qHTS Assay for Lipid Storage Modulators (AID 1519; calls by dose curve); details: Drosophila S3 cells, BODIPY lipid droplet/cell ratio, laser cytometry, cells loaded with oleic acid; for activity change, negative = inhibition: at 25.7 µM (top of the series)
In short: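 Cells seeded at 5,000 per well were treated with compounds over a concentration series and loaded with oleic acid (400 uM, as added). Lipid droplet fluorescence (488 nm excitation, 500-530 nm channel) was read by laser-scanning cytometry and normalized to 20 uM Triacsin C.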

[10] = target: ATP-dependent 6-phosphofructokinase (Trypanosoma brucei brucei) (UniProt O15648); experiment: qHTS Assay to Find Inhibitors of T. brucei phosphofructokinase: hit validation (AID 492961);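 also: luminescence reports ADP formed as PFK phosphorylates fructose-6-phosphate with ATP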
Sequence of ATP-dependent 6-phosphofructokinase (Trypanosoma brucei brucei) (O15648 whole entry, looked up): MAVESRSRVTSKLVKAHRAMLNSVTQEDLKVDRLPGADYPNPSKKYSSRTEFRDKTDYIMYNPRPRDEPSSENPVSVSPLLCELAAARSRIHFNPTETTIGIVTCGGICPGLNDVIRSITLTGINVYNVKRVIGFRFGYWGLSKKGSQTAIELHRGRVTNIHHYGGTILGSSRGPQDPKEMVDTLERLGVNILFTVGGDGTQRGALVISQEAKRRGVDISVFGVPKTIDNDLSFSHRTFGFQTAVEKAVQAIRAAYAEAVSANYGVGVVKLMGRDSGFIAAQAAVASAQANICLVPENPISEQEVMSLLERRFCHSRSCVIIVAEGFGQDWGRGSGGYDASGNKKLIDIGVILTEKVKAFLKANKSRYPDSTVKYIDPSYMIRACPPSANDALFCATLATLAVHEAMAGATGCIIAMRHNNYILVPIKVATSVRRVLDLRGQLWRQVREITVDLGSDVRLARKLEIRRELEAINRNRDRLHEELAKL
In short: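 Reaction: 0.1 M triethanolamine pH 8.0, 5 mM MgCl2, F6P 0.5 mM, ATP 0.1 mM, PFK 1.25 nM, 45 min RT. Read-out: ADP-Glo luminescence. Analysis: concentration-response fits, classed by r2 and efficacy.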

[11] = target: Ubiquitin carboxyl-terminal hydrolase 1 (Homo sapiens) (UniProt O94782); experiment: Inhibitors of USP1/UAF1: Pilot qHTS (AID 504865);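 also: rhodamine fluorescence freed from ubiquitin-rhodamine substrate followed over time; top concentration of the series differs between compounds; nearly all actives have a fitted effect of over 35% in size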
Sequence of Ubiquitin carboxyl-terminal hydrolase 1 (Homo sapiens) (O94782 whole entry, looked up): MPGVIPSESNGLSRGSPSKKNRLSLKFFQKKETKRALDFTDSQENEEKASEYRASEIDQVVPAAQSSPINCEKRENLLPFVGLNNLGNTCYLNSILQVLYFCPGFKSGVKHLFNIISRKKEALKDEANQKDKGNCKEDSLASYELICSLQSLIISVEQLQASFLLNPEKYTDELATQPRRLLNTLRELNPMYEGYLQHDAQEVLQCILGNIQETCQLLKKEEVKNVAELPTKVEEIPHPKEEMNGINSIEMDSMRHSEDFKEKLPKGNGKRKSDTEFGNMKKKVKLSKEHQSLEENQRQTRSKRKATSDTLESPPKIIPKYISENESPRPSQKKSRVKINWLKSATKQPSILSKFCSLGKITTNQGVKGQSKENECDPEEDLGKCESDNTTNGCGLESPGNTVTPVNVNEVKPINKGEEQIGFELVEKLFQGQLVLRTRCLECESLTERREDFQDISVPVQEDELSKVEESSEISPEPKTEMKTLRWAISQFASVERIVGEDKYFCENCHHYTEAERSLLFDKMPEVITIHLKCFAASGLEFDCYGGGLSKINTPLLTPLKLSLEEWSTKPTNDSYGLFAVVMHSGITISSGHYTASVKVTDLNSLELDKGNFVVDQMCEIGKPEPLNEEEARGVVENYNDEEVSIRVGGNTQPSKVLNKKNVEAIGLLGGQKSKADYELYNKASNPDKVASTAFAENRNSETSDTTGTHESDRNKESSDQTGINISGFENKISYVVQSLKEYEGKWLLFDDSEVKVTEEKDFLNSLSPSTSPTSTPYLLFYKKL
In short: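 Deubiquitinase activity followed as kinetic rhodamine fluorescence release from 150 nM Ub-Rho. 1 nM USP1/UAF1 with compound, after 15 min room-temperature preincubation, in HEPES pH 7.8 buffer containing TCEP, EDTA, BSA and Tween-20.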

[12] = target: Luciferin 4-monooxygenase (Photinus pyralis) (UniProt P08659); experiment: Biochemical firefly luciferase enzyme assay for NPC (AID 624030);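 also: purified P. pyralis luciferase at 10 nM with luciferin and ATP substrate; nearly all actives have a fitted effect of over 70% in size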
Sequence of Luciferin 4-monooxygenase (Photinus pyralis) (P08659 whole entry, looked up): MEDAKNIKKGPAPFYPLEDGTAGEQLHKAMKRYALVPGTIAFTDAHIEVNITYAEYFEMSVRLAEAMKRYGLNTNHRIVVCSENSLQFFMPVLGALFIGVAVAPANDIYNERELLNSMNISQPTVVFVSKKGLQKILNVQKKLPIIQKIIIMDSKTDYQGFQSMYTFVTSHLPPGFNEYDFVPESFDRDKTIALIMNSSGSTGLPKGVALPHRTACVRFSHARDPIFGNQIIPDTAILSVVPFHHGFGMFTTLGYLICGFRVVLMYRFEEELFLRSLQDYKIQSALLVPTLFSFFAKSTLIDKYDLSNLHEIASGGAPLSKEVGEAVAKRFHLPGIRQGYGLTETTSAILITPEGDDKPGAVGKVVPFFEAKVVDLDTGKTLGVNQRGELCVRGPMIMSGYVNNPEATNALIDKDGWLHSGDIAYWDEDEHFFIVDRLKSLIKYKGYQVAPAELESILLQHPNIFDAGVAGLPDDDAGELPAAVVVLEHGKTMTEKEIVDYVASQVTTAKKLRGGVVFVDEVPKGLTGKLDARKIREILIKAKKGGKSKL
In short: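 Counter-screen for direct inhibition of the luciferase enzyme by approved-drug library compounds, run at 10 nM enzyme in 50 mM Tris acetate (final). Luminescence was read within 5 min of enzyme-buffer addition and normalized to PTC124 versus DMSO (0%).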

[13] = S16 Schwann cell PMP22 intronic element firefly luciferase assay (AID 624032); also: nearly all actives have a fitted effect of over 30% in size; also: potency is read from the fitted curve at half-maximal effect
In short: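 Rat S16 Schwann cells stably carrying a PMP22 intronic element-driven Fluc reporter were seeded overnight, then exposed to compounds for 24 h at 37 °C. Luminescence was normalized to PTC124 (positive control) and DMSO (0% activity).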

[14] = qHTS profiling for inhibitors of Plasmodium falciparum proliferation (AID 504749); also: nearly all actives have a fitted effect of over 60% in size; details: P. falciparum in erythrocytes, SYBR Green DNA, 72 h
In short: (§1)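 P. falciparum-infected erythrocytes (0.3% parasitemia, 2.5% hematocrit final) were exposed to compounds for 72 h at 37 C in 5% CO2, then lysed with SYBR Green buffer overnight at room temperature; parasite DNA fluorescence was normalized to artemisinin and DMSO controls.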

CP191 = experiment: as above; details: P. falciparum in erythrocytes, SYBR Green DNA, 72 h; series mostly up to 12.8 µM
In short: as §1

CP217 = experiment: as above; details: P. falciparum in erythrocytes, SYBR Green DNA, 72 h; series mostly up to 12.8 µM
In short: as §1

CP250 = experiment: as above; details: P. falciparum in erythrocytes, SYBR Green DNA, 72 h; series mostly up to 12.8 µM
In short: as §1

CP256 = experiment: as above; details: P. falciparum in erythrocytes, SYBR Green DNA, 72 h; series mostly up to 12.8 µM
In short: as §1

FAB9 = experiment: as above; details: P. falciparum in erythrocytes, SYBR Green DNA, 72 h; series mostly up to 12.8 µM
In short: as §1

JCK = experiment: as above; details: P. falciparum in erythrocytes, SYBR Green DNA, 72 h; series mostly up to 12.8 µM
In short: as §1

[15] = measured here: cell count channel max response
[16] = measured here: lipid channel max response
[17] = at 12.8 µM (top of the series), parasite line A
[18] = at 12.8 µM (top of the series), parasite line B

## Cc1cccc(C)c1NC(=O)[C@H](C)N
[1]
  outcome: inactive
[2]
  Potency: inactive
[3]
  activity change, negative = inhibition: -7.54% (inactive)
[4]
  outcome: inactive
[5]
  Potency: > 20.6 µM (inactive)
[6]
  Potency: > 20.6 µM (inactive)
[7]
  Potency: inactive
[8]
  outcome: inactive
[9]
  activity change, negative = inhibition: -1.94% (inactive)
[9]; [15]
  max response: -3.54%
[9]; [16]
  max response: -7.81%
[10]
  outcome: inactive
[11]
  Potency: inactive
[12]
  Potency: inactive
[13]
  Potency: inactive
[14]; [17]
  activity, negative = inhibition: 7.15% (inactive)
[14]; [18]
  activity, negative = inhibition: 10.5% (inactive)
CP191
  Potency: inactive
CP217
  Potency: inactive
CP250
  Potency: inactive
CP256
  Potency: inactive
FAB9
  Potency: inactive
JCK
  Potency: inactive

## CCOC(=O)[C@H](CCc1ccccc1)N[C@@H](C)C(=O)N1[C@H](C(=O)O)C[C@H]2CCC[C@@H]21
[1]
  outcome: inactive
[2]
  Potency: inactive
[3]
  activity change, negative = inhibition: -18.7% (inactive)
[4]
  outcome: inactive
[5]
  Potency: > 20.6 µM (inactive)
[6]
  Potency: > 20.6 µM (inactive)
[7]
  Potency: inactive
[8]
  outcome: inactive
[9]
  activity change, negative = inhibition: -3.49% (inactive)
[9]; [15]
  max response: -8.48%
[9]; [16]
  max response: -7.94%
[10]
  outcome: inactive
[12]
  Potency: inactive
[13]
  Potency: inactive
[14]; at 28.7 µM (top of the series), parasite line A
  activity, negative = inhibition: 14.3% (inactive)
[14]; at 28.7 µM (top of the series), parasite line B
  activity, negative = inhibition: 4.68% (inactive)
CP191
  Potency: inactive
CP217
  Potency: inactive
CP250
  Potency: inactive
CP256
  Potency: inactive
FAB9
  Potency: inactive
JCK
  Potency: inactive

## C[C@H](N[C@@H](C)COc1ccccc1)[C@H](O)c1ccc(O)cc1
[1]
  outcome: inactive
[2]
  Potency: 5.01 µM (active)
[3]
  activity change, negative = inhibition: -9.06% (inactive)
[4]
  outcome: inactive
[5]
  Potency: > 20.6 µM (inactive)
[6]
  Potency: > 20.6 µM (inactive)
[7]
  Potency: inactive
[9]
  activity change, negative = inhibition: 0.23% (inactive)
[9]; [15]
  max response: -4.01%
[9]; [16]
  max response: -3.47%
[10]
  outcome: inactive
[11]
  Potency: inactive
[12]
  Potency: inactive
[13]
  Potency: 1.55 µM (active)
[14]; [17]
  activity, negative = inhibition: 2.67% (inactive)
[14]; [18]
  activity, negative = inhibition: 10.2% (inactive)
CP191
  Potency: inactive
CP217
  Potency: inactive
CP250
  Potency: inactive
CP256
  Potency: inactive
FAB9
  Potency: inactive
JCK
  Potency: inactive

## CN(C)/N=N\c1nc[nH]c1C(N)=O
[1]
  outcome: inactive
[2]
  Potency: inactive
[3]
  activity change, negative = inhibition: 3.5% (inactive)
[4]
  outcome: inactive
[5]
  Potency: > 20.6 µM (inactive)
[6]
  Potency: > 20.6 µM (inactive)
[7]
  Potency: inactive
[8]
  outcome: inactive
[9]
  activity change, negative = inhibition: 0.337% (inactive)
[9]; [15]
  max response: 10.1%
[9]; [16]
  max response: 7.48%
[11]
  Potency: inactive

## C=C1CC[C@H](O)C/C1=C/C=C1\CCC[C@]2(C)[C@H]1CC[C@H]2[C@@H](C)/C=C\[C@@H](C)C(C)C
[1]
  outcome: inactive
[2]
  Potency: inactive
[3]
  activity change, negative = inhibition: 1.42% (inactive)
[4]
  outcome: inactive
[5]
  Potency: > 20.6 µM (inactive)
[6]
  Potency: > 20.6 µM (inactive)
[7]
  Potency: inactive
[9]
  activity change, negative = inhibition: 0.549% (inactive)
[9]; [15]
  max response: -2.49%
[9]; [16]
  max response: -2.71%
[11]
  Potency: inactive
